Among the data in PubChem BioAssay (Tox21) are outcome and Potency values, retold here.

Assay [1] can be described thus: qHTS assay to identify small molecule antagonists of the vitamin D receptor (VDR) signaling pathway - cell viability counter screen (AID 743225). Also: nearly all actives have a fitted effect of over 50% in size. The settings on record: VDR-bla HEK293T viability, CellTiter-Glo luminescence, 16 h; series mostly up to 61 µM. In a few lines:
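VDR-UAS-bla HEK 293T cells were plated and incubated 4 h at 37C, then dosed with compound plus 3 nM (final) 1-alpha,25-dihydroxyvitamin D3 for 16 h. After the 2 h beta-lactamase read, viability in the same wells was read as CellTiter-Glo luminescence after 30 min at room temperature.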
A general note: In qHTS, concentration-response curves come from the screen itself.

The nature of assay [2]: qHTS assay to identify small molecule agonists of the NFkB signaling pathway (AID 1159509; active = well fitted curve in the direction sought with a large enough effect in the signal ratio in the repeat runs, not every such curve was filed as active; the % refers to the signal ratio). The settings on record: NFkB-bla ME-180 cells, beta-lactamase FRET ratio, 5 h; series mostly up to 61 µM. In short, it runs like this:
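After overnight attachment, reporter cells received test compounds, DMSO or positive controls and were incubated 5 hr at 37 C. FRET substrate was then added for 1.5 hr at room temperature before dual-emission fluorescence reading.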

Assay [3] is described as follows: qHTS assay to identify small molecule agonists of the endoplasmic reticulum stress response signaling pathway (AID 1159516; active = well fitted activation curve with a large enough effect in the signal ratio in the repeat runs, not every such curve was filed as active; the % refers to the signal ratio). The settings on record: ESRE-bla HeLa, ER stress beta-lactamase reporter, 5 h; series mostly up to 61 µM. In a few lines:
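An ESRE-bla HeLa cell assay: compounds were pin-transferred from DMSO onto overnight-plated cells and left 5 hr at 37 C. Substrate was then loaded for 2 hr at room temperature before reading fluorescence at 460 nm and 530 nm.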

The nature of assay [4]: qHTS assay to identify small molecule agonists of the endoplasmic reticulum stress response signaling pathway - cell viability counter screen (AID 1159517; calls by dose curve;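 also: HeLa cells carrying an ER stress response element beta-lactamase reporter; nearly all actives have a fitted effect of over 50% in size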). The settings on record: ESRE-bla HeLa viability, CellTiter-Glo luminescence, 5 h; series mostly up to 61 µM. In short, it runs like this:
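Luminescence readout: CellTiter-Glo, 30 min RT, same wells as the ESRE-bla reporter read. HeLa ESRE-bla, 1,500 cells/well, o/n 37 C; cpd 5 hr 37 C/5% CO2.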

The nature of assay [5]: qHTS assay to identify small molecule antagonists of the retinoid-related orphan receptor gamma (ROR-gamma) signaling pathway - cell viability counter screen (AID 1159520). Also: nearly all actives have a fitted effect of over 50% in size. The settings on record: Tet-on RORgamma CHO cells viability, ATP luminescence, 16 h; series mostly up to 92.4 µM. In short, it runs like this: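 Tet-on ROR gamma CHO cells (1,000/well) were plated 4 hr, given compounds in DMSO for 2 hr at 37 C, then induced with 1 uM final doxycycline for 16 hr. Viability was read as ATP by CellTiter-Glo luminescence after 30 min.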

For assay [6], the target named is Nuclear receptor ROR-gamma (Homo sapiens) (UniProt P51449). As to the kind of experiment: qHTS assay to identify small molecule antagonists of the retinoid-related orphan receptor gamma (ROR-gamma) signaling pathway (AID 1159521; also: top concentration of the series differs between compounds; nearly all actives have a fitted effect of over 50% in size). The settings on record: Tet-on RORgamma CHO cells, RORE-luciferase, 16 h; series mostly up to 92.4 µM. In a few lines: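 Tet-on ROR-gamma CHO cells with ROR response element-luciferase reporter; compounds added 2 hr before 1 uM doxycycline induction, then 16 hr at 37 C. Antagonism scored as decreased ONE-Glo luminescence.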

The nature of assay [7]: qHTS assay to identify small molecule agonists of the AP-1 signaling pathway - cell viability counter screen (AID 1159525; calls by dose curve; also: nearly all actives have a fitted effect of over 55% in size). The settings on record: ME-180 AP-1-bla cells viability, ATP luminescence, 5 h; series mostly up to 76.8 µM. In short, it runs like this: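 ME-180 AP-1-bla, 2500 cells/well, Opti-MEM + 0.5% dialyzed FBS; overnight 37 °C; cpd 15-pt titration, 5 h 37 °C; CellTiter-Glo 30 min RT; luminescence read; normalised to TOAB and DMSO controls.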

Assay [8] in a line: qHTS assay to identify small molecule agonists of the AP-1 signaling pathway (AID 1159526; calls by dose curve). The settings on record: ME-180 (cervical carcinoma) AP-1-bla reporter, beta-lactamase FRET ratio, 5 h; series mostly up to 76.8 µM.
Assay [9] is described as follows: qHTS assay to identify small molecule agonists of the RXR signaling pathway - cell viability counter screen (AID 1159529). Also: nearly all actives have a fitted effect of over 50% in size. Also: potency is read from the fitted curve at half-maximal effect. The settings on record: RXR-alpha-bla HEK293T viability, CellTiter-Glo, 16 h; series mostly up to 76.8 µM. In short, it runs like this:
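RXR-alpha-UAS-bla HEK 293T cells in medium with 2% charcoal-stripped FBS were pre-incubated 5 hr, then compound-treated 16 hr at 37 C. Viability was read by CellTiter-Glo luminescence in the same wells as the beta-lactamase assay, with tetraoctyl ammonium bromide as positive control.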

Assay [10] in a line: qHTS assay to identify small molecule antagonists of the retinoid acid receptor (RAR) signaling pathway - cell viability counter screen (AID 1159551). Also: nearly all actives have a fitted effect of over 35% in size. The settings on record: C3RL4 cells viability, ATP luminescence (CellTiter-Glo), 6 h; series mostly up to 92.4 µM. In a few lines: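 Retinol-stimulated (1 uM final) C3RL4 cells, compound 6 h, 37 C; readout CellTiter-Glo luminescence (ATP) after 30 min RT incubation.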

The nature of assay [11]: qHTS assay to identify small molecule antagonists of the retinoic acid receptor (RAR) signaling pathway (AID 1159552; also: nearly all actives have a fitted effect of over 50% in size). The settings on record: C3RL4 RARE luciferase reporter, retinol-stimulated, 6 h; series mostly up to 92.4 µM. In short, it runs like this:
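Retinol signaling pathway inhibitors screened in C3RL4 RARE-luciferase reporter cells seeded overnight at 37 C, then compounds added with 1 uM (final) retinol as pathway substrate. After 6 hr at 37 C, luciferase luminescence read after 30 min at room temperature.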

Assay [12] can be described thus: qHTS assay to identify small molecule agonists of the retinoic acid receptor (RAR) signaling pathway (AID 1159553). The settings on record: C3RL4 RARE luciferase reporter, agonist, 6 h; series mostly up to 73.3 µM. In a few lines:
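Reporter readout comes from luciferase under RARE control in C3RL4 cells; compound exposure lasts 6 hr at 37 C in 5% CO2, and luminescence is recorded following a 30 min room-temperature incubation with reagent.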

Assay [13] can be described thus: qHTS assay to identify small molecule agonists of the NFkB signaling pathway - cell viability counter screen (AID 1159515; calls by dose curve; also: nearly all actives have a fitted effect of over 55% in size). The settings on record: NFkB-bla ME-180 viability, CellTiter-Glo luminescence, 5 h; series mostly up to 61 µM. In short, it runs like this:
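Using the same wells as the NFkB reporter read, ME-180 NFkB-bla cells given compounds for 5 hr were assessed for viability via CellTiter-Glo, with luminescence taken after a 30 min room-temperature incubation.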

Inconclusive results are not listed. Values without a mark were called inactive. Calls of active or inactive are those of the source. Unless noted, calls follow the shape of the dose curve; as a rule, active = well fitted curve in the direction sought with a large enough effect in the repeat runs; inconclusive = weak or mixed curves; inactive = no such curve, though single readings can be large; an effect the other way counts as inactive or inconclusive.

For the compound `NC(=O)c1ccccc1C(N)=O`, the compound was classed as inactive in assay [1], in assay [2], in [3], in assay [4], in assay [7] and in [10]. The Potency entry in assay [5], in assay [6] and in assay [8] was “inactive” in each case. The Potency in assay [9] was 34.8 µM (active).

`Cc1ccc(NC(=O)c2ccc(CN3CCN(C)CC3)cc2)cc1Nc1nccc(-c2cccnc2)n1`: the result in assay [2], in [4], in assay [7] and in assay [10] was inactive. In addition, the Potency entry in assay [5], in [6], in assay [8] and in [9] was “inactive” throughout.

Consider `Sc1nc(S)nc(S)n1`, for which the compound was classed as inactive in assay [1], in assay [2], in [3], in assay [4], in [7] and in [10]. The Potency result in assay [5], in assay [8] and in assay [9] was “inactive” in each case.

Turning to `Oc1ccc(CCNCCCCCCNCCc2ccccc2)cc1O`, the result in [1], in assay [2], in assay [3], in assay [4], in assay [7] and in assay [10] was inactive. Besides, the result in assay [11] was inactive. Besides, the Potency entry in [5], in assay [6], in [8] and in [12] was “inactive” each time.

Take `N#CCCCC(C#N)CCC#N` (stereo not drawn): the outcome in assay [1], in [2], in [3], in assay [4], in [7] and in assay [10] was inactive. The result in assay [11] was inactive. For the same compound, the Potency entry in assay [5], in [8], in assay [9] and in [12] was “inactive” in each case.

Turning to `Cc1cc(C)n(CO)n1`, the outcome in assay [1], in assay [2], in [3], in assay [4] and in assay [7] was inactive. Also, the Potency result in assay [5], in assay [8], in assay [9] and in assay [12] was “inactive” in each case.

As to `C/C=C1\[C@H]2C=C(C)C[C@]1(N)c1ccc(=O)[nH]c1C2`, the call in assay [1], in [2], in [3], in [4], in assay [10] and in assay [11] was inactive. The Potency entry in assay [5], in [6], in [8], in [9] and in assay [12] was “inactive” throughout.

As to `CCOc1cc(OCC)c(C(C)=O)cc1OCC`, the call in [1], in assay [2], in assay [3], in assay [4], in assay [7] and in assay [10] was inactive. Further, in assay [11], the result was inactive. The Potency entry in [5], in assay [6], in assay [8], in assay [9] and in [12] was “inactive” each time.

In the case of `CC(CCl)OC(C)CCl` (stereo not drawn), the outcome in assay [1], in assay [2], in assay [3], in assay [4], in [7] and in assay [10] was inactive. Besides, the compound was classed as inactive in [11]. The Potency result in [5], in assay [6], in assay [8], in assay [9] and in assay [12] was “inactive” throughout.

With `CC/C=C\CCO`, the compound was classed as inactive in assay [1], in assay [13], in assay [3], in assay [4], in assay [7] and in assay [10]. Further, the Potency entry in assay [5], in assay [8] and in [9] was “inactive” each time.

On to `N#C[C@@H]1CC(F)(F)CN1C(=O)CNC1CC2CCC(C1)N2c1ncccn1` (stereo partly drawn), for which the compound was classed as inactive in assay [1], in [2], in assay [3], in assay [4], in [10] and in assay [11]. The Potency entry in assay [5], in assay [6], in assay [8], in [9] and in assay [12] was “inactive” each time.
